Compound activity: PubChem, Sanford-Burnham Center for Chemical Genomics
Hits are enriched below; roughly 28% of the tested compounds scored in any of these assays.
CYP2C19 inh: blocks human cytochrome P450 2C19. P33261. CYP2C19 Supersomes, luciferin-H EGE luminescence, 30 min. inhibition, % at 5 µM. hit rate 21% among 96,000. AID 778;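 active = CYP2C19 inhibition above a set limit at 5 µM in the primary screen, cut at about 50% in these data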;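 also: plate controls were negative control wells for no effect and 2.5 mM tranylcypromine positive control for full effect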
CD11b adhes inh: inhibitors of human CD11b/CD18 binding to fibrinogen. P05107+P11215. K562 CD11b/CD18 adhesion to fibrinogen, ATPlite luminescence; Mn2+ added to activate the integrin. inhibition, % at 10 µM. hit rate 0.54% among 93,000. AID 1497;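 active = primary inhibition of 50% or more at 10 µM, then 40% or more on retest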
Mac1 fbg enh: enhancers of human CD11b/CD18 binding to fibrinogen; hit rate 0.07% among 93,000; K562 CD11b/CD18 adhesion to fibrinogen, ATPlite luminescence; activation, % at 10 µM; P05107+P11215;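 active = 10 µM primary screen giving 50% or more activity, confirmed by 40% or more on retest at that dose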
CYP2C9 activ: CYP2C9 (human) activation | recombinant CYP2C9, luciferin-H conversion, luminescence; active compounds read high; factor 1 = untreated enzyme, 0 = blocked | activation factor at 5 µM | hit rate 1.4% among 96,000 | AID 1024;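 active = activation factor of 2 or more for CYP2C9 at a 5 µM dose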;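 also: 0 = sulfaphenazole-blocked wells and 1 = vehicle-only wells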
Target sequence (P11712 whole entry, looked up): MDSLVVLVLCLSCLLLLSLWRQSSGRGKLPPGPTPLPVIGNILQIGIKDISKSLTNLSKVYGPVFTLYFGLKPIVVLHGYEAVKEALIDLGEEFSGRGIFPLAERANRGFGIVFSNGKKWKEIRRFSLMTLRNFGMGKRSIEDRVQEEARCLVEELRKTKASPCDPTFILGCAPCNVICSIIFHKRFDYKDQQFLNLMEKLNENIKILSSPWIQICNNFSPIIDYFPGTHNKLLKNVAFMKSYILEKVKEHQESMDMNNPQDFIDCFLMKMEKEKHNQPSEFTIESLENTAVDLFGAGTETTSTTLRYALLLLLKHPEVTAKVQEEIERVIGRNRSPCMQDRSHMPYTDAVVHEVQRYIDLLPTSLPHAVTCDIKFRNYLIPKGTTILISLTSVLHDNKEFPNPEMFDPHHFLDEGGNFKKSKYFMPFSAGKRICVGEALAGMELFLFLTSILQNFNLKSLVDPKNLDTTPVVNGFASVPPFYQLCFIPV
CYP2C9 inh: human CYP2C9 inhibition | hit rate 20% among 96,000 | CYP2C9 Supersomes, luciferin-H conversion, luminescence | P11712 | AID 777 | inhibition, % at 5 µM;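 active = blocking of liver enzyme CYP2C9 beyond about 50% at 5 µM, limit read from the data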
CYP2C19 activ: increases human CYP2C19 enzyme activity. P33261. recombinant CYP2C19, luciferin-H EGE luminescence; active compounds read high; 0 = fully inhibited enzyme, 1 = untreated enzyme. activation factor at 5 µM. 96,000 tested, under 10 active;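 active = activation factor of at least 2 at 5 µM in the primary screen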;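 also: 0 = wells with 2.5 mM tranylcypromine and 1 = vehicle-only wells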
An asterisk follows results filed as active; · = no result shown.

SMILES	CYP2C19 inh	CD11b adhes inh	Mac1 fbg enh	CYP2C9 activ	CYP2C9 inh	CYP2C19 activ
Cc1cccc(C)c1N1CCN(c2ccc3nnc(C(F)(F)F)n3n2)CC1	64*	48	4	0.1	89*	0.4
Cc1ccc(S(=O)(=O)N2CCN(C(=O)N(c3ccccc3)c3ccccc3)CC2)cc1	51*	4	-3	0.5	52*	0.5
CCn1ncc(Br)c1C(=O)Nc1nccs1	28	-14	-1	0.7	33	0.7
CC(C)(C)c1nc(CN2CCCCC2)cc(CN2CCCCC2)c1O	20	20	1	1	3	0.8
Cc1nnc(SC(C)C(=O)N2CCc3ccccc32)s1 (stereo not drawn)	78*	-3	-2	0.7	34	0.2
CCc1nc(Nc2ccc3c(c2)OCO3)c2oc3ccccc3c2n1	51*	·	·	0.3	75*	0.5
CCC1(C)Cc2c(sc(NC(=O)CCC(=O)O)c2C#N)CO1 (stereo not drawn)	-8	-8	0	1	0	1.1
C=CCn1c(CCNC(=O)c2cccs2)nnc1SCC(=O)c1cccc([N+](=O)[O-])c1	4	-10	-4	1	-5	1
O=C(NCc1cccnc1)c1cnc2sccn2c1=O	2	-38	-6	1.1	-11	1
CCOC(=O)Cc1csc(NC(=O)CCCN2C(=O)c3ccccc3C2=O)n1	13	-5	-3	0.5	53*	0.9
CC1(C)Cc2nc3oc4c(=S)nc[nH]c4c3cc2CO1	16	0	-1	0.8	22	0.8
O=C(NCCc1ccc(O)cc1)c1ccc(Cl)cc1	42	·	·	2.3*	-131	0.6
C#CCOC(=O)C(NC(=O)c1ccccc1)=C1CCCCC1	39	-2	3	0.3	68*	0.6
O=S(=O)(c1ccc2c(c1)OCCO2)N1CCN(c2cccc(Cl)c2)CC1	89*	15	-4	0.4	58*	0.1
S=C(c1ccc2c(c1)OCO2)N1CCCCC1	94*	-5	3	0.6	38	0.1
COc1ccc(Cc2noc(-c3ccc(OC)c(OC)c3)n2)cc1OC	19	10	0	0.7	34	0.8
CCOC(=O)/C(=C/c1c2ccccc2cc2ccccc12)NC(=O)c1ccccc1	6	·	·	0.7	28	0.9
O=C(O)CCNc1ccc2c(c1)OCCO2	2	-17	4	1	0	1
COc1ccccc1NC(=O)C(Sc1ccccc1)c1ccccc1 (stereo not drawn)	·	58	-2	·	·	·
CC1CCCCN1C(=O)CSc1nc2cc3c(cc2c(=O)n1Cc1ccc2c(c1)OCO2)OCO3 (stereo not drawn)	49	-6	18	0.5	52*	0.5
CCOc1ccccc1NC(=O)COn1nnc2ccc(Cl)cc21	56*	23	-4	1.3	-26	0.4
CC1CCCC(NC(=O)COC(=O)CN2C(=O)C3CCCCC3C2=O)C1C (stereo not drawn)	·	5	1	·	·	·
O=C(N/C=N/OCc1cccc(C(F)(F)F)c1)N1OC[C@@H]2COc3ccc4ccccc4c3[C@@H]21	5	10	-3	1.1	-12	1
O=C(CN1C(=O)NC2(CCc3ccccc32)C1=O)Nc1cc(C(F)(F)F)ccc1N1CCOCC1 (stereo not drawn)	35	-4	-2	0.1	89*	0.7
COc1cccc(NS(=O)(=O)c2ccc(OC)c(OC)c2)c1	100*	-3	0	1.9	-88	0
COc1ccccc1CNC(=O)C1CC(c2ccccc2[N+](=O)[O-])=NO1 (stereo not drawn)	43	·	·	2.8*	-180	0.6
O=S(=O)(NCC1CCCO1)c1ccc2c(c1)OCCO2 (stereo not drawn)	44	·	·	1	-3	0.6
Nc1ccc(C(=O)OCCCc2nc3ccccc3[nH]2)cc1	51*	6	-3	0.8	19	0.5
CC1=C(C(=O)Nc2ccc(C)cc2)C(c2ccc(C)o2)C2=C(CC(C)(C)CC2=O)N1 (stereo not drawn)	-4	21	2	1	1	1
